# Source: PubChem BioAssay (NCATS)
# Inconclusive results are not listed. Where a call stands in place of a potency, no number is given. The source made the active and inactive calls. The call rests on the fitted dose curve; in most records, active means well fitted curve in the direction sought with a large enough effect; inconclusive means small, poorly fitted or top-dose-only effect, or another doubt; inactive means no such curve, though single readings can be large; an effect the other way counts as inactive or inconclusive.
# How the values were obtained:
# [1] = biological target: Ubiquitin carboxyl-terminal hydrolase 1 (Homo sapiens) (UniProt O94782); assay: Inhibitors of USP1/UAF1: Pilot qHTS (AID 504865);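 further: rhodamine fluorescence freed from ubiquitin-rhodamine substrate followed over time; top concentration of the series differs between compounds; nearly all actives have a fitted effect of over 35% in size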
# Sequence of Ubiquitin carboxyl-terminal hydrolase 1 (Homo sapiens) (O94782 whole entry, looked up): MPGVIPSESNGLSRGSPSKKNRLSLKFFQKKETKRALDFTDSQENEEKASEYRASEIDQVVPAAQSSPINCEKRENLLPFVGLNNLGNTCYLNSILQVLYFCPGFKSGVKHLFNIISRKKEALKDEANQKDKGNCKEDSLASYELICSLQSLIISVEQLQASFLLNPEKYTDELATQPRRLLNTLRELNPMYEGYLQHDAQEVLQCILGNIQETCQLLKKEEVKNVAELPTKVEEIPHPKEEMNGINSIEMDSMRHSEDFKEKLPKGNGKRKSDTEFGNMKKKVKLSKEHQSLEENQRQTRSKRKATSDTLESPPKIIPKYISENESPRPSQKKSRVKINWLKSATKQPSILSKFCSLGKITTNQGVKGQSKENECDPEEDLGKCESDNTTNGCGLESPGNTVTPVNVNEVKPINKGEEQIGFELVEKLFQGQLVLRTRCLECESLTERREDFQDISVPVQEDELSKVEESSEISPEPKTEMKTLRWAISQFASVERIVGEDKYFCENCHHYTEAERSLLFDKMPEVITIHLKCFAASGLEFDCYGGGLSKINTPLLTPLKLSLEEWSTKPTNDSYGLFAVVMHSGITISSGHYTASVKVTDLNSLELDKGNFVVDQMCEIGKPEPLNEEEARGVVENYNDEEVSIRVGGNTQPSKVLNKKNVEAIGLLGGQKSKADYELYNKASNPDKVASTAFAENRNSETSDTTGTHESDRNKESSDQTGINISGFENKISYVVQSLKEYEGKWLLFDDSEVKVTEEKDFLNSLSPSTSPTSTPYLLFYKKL
# Method in brief: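 1nM USP1/UAF1 + cpd, 15 min RT; start w/ Ub-Rho 150nM final; kinetic FL 480/540 nm, 6 reads q60 s. Buffer 50mM HEPES pH 7.8, 0.5mM EDTA, 1mM TCEP, 0.01% Tween-20, 0.1 mg/ml BSA.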
# [2] = S16 Schwann cell PMP22 intronic element firefly luciferase assay (AID 624032); further: nearly all actives have a fitted effect of over 30% in size; further: potency means the concentration at half of the fitted maximal effect
# Method in brief: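 Luciferase reporter of PMP22 intronic-element expression in stably transfected S16 rat Schwann cells, read by ONE-Glo luminescence after 24 h compound exposure at 37 C. Activity scaled between DMSO (0%) and positive-control PTC124; concentration-effect curves quality-classified.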
# 3D7 = assay: qHTS profiling for inhibitors of Plasmodium falciparum proliferation (AID 504749); further: nearly all actives have a fitted effect of over 60% in size; further: potency means the concentration at half of the fitted maximal effect; conditions: P. falciparum in erythrocytes, SYBR Green DNA, 72 h; series mostly up to 28.7 µM
# Method in brief: (§1)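 SYBR Green fluorescence of parasite DNA, read after lysis and overnight dark incubation, measured growth over 72 h in erythrocyte culture at 0.3% parasitemia and 2.5% hematocrit. Data normalised to DMSO and 0.29 uM artemisinin, with plate-drift correction.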
# AS120 = assay: as above; conditions: P. falciparum in erythrocytes, SYBR Green DNA, 72 h; series mostly up to 28.7 µM
# Method in brief: as §1
# ATS189 = assay: as above; conditions: P. falciparum in erythrocytes, SYBR Green DNA, 72 h; series mostly up to 28.7 µM
# Method in brief: as §1
# CP194 = assay: as above; conditions: P. falciparum in erythrocytes, SYBR Green DNA, 72 h; series mostly up to 28.7 µM
# Method in brief: as §1
# CP201 = assay: as above; conditions: P. falciparum in erythrocytes, SYBR Green DNA, 72 h; series mostly up to 28.7 µM
# Method in brief: as §1
# CP215 = assay: as above; conditions: P. falciparum in erythrocytes, SYBR Green DNA, 72 h; series mostly up to 28.7 µM
# Method in brief: as §1
# CP247 = assay: as above; conditions: P. falciparum in erythrocytes, SYBR Green DNA, 72 h; series mostly up to 28.7 µM
# Method in brief: as §1
# CP250 = assay: as above; conditions: P. falciparum in erythrocytes, SYBR Green DNA, 72 h; series mostly up to 12.8 µM
# Method in brief: as §1
# CP256 = assay: as above; conditions: P. falciparum in erythrocytes, SYBR Green DNA, 72 h; series mostly up to 28.7 µM
# Method in brief: as §1
# CP260 = assay: as above; conditions: P. falciparum in erythrocytes, SYBR Green DNA, 72 h; series mostly up to 28.7 µM
# Method in brief: as §1
# CP265 = assay: as above; conditions: P. falciparum in erythrocytes, SYBR Green DNA, 72 h; series mostly up to 12.8 µM
# Method in brief: as §1
# CP325 = assay: as above; conditions: P. falciparum in erythrocytes, SYBR Green DNA, 72 h; series mostly up to 28.7 µM
# Method in brief: as §1
# CP329 = assay: as above; conditions: P. falciparum in erythrocytes, SYBR Green DNA, 72 h; series mostly up to 28.7 µM
# Method in brief: as §1
# DIV30 = assay: as above; conditions: P. falciparum in erythrocytes, SYBR Green DNA, 72 h; series mostly up to 28.7 µM
# Method in brief: as §1
# Dd2 = assay: as above; conditions: P. falciparum in erythrocytes, SYBR Green DNA, 72 h; series mostly up to 28.7 µM
# Method in brief: as §1
# TAB109 = assay: as above; conditions: P. falciparum in erythrocytes, SYBR Green DNA, 72 h; series mostly up to 12.8 µM
# Method in brief: as §1
# W2 = assay: as above; conditions: P. falciparum in erythrocytes, SYBR Green DNA, 72 h; series mostly up to 12.8 µM
# Method in brief: as §1
# [3] = biological target: RecQ-like DNA helicase BLM (Homo sapiens) (UniProt P54132); assay: qHTS Validation Assay for Inhibitors of Bloom's syndrome helicase (BLM) (AID 2364)
# Sequence of RecQ-like DNA helicase BLM (Homo sapiens) (P54132 whole entry, looked up): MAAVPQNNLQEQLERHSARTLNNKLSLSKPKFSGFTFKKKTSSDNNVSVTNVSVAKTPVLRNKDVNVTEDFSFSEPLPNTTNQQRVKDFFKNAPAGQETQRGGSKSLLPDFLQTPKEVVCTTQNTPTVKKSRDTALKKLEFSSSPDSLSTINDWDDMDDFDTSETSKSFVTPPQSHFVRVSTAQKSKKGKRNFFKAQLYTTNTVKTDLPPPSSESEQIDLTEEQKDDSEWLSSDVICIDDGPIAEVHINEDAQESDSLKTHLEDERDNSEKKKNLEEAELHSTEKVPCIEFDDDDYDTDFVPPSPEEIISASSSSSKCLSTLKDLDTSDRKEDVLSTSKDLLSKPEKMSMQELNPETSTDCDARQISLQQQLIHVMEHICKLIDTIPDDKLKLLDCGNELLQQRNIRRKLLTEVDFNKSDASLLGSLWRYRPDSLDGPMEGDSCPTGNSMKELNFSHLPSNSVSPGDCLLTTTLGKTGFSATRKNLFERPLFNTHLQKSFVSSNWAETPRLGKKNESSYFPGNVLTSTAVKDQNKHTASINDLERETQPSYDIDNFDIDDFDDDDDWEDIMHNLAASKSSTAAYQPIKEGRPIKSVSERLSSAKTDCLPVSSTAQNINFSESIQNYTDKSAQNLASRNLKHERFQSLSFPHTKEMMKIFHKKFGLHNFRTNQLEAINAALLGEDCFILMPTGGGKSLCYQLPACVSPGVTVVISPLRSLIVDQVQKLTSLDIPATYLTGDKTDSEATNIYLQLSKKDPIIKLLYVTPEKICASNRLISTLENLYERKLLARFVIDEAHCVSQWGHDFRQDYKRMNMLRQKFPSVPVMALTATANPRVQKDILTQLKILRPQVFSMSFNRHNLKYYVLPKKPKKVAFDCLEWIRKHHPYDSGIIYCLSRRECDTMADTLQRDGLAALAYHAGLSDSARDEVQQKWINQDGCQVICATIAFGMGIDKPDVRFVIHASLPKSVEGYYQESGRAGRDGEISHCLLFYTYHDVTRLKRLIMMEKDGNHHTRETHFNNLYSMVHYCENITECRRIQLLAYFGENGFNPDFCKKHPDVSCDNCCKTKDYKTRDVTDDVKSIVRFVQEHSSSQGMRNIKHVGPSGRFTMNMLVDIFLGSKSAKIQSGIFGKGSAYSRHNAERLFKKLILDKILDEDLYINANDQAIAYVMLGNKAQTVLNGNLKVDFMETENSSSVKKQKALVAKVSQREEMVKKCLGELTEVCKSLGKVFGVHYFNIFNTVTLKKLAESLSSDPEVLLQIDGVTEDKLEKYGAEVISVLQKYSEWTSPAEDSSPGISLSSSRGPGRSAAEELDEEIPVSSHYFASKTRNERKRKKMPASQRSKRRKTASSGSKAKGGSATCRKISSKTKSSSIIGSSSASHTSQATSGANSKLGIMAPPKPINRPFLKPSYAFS
# Method in brief: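 Forked 20-bp duplex substrate (200 nM, TAMRA/BHQ-2) plus 2 mM ATP added after 15 min compound preincubation with 50 nM enzyme, pH 8.0, poly(dI-dC) 2.5 ug/ml. Strand separation followed by fluorescence (525/598 nm) over 2 h, normalized to enzyme-free and DMSO controls.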
smiles,measurement,setting,value
C[C@]12CC[C@H](OS(=O)(=O)O)CC1=CCC1C2CC[C@]2(C)C(=O)CC[C@@H]12 (stereo not given in full),Potency,[1],inactive
same,Potency,[2],inactive
same,Potency,3D7,inactive
same,Potency,AS120,inactive
same,Potency,ATS189,inactive
same,Potency,CP194,inactive
same,Potency,CP201,inactive
same,Potency,CP215,inactive
same,Potency,CP247,inactive
same,Potency,CP250,inactive
same,Potency,CP256,inactive
same,Potency,CP260,inactive
same,Potency,CP265,inactive
same,Potency,CP325,inactive
same,Potency,CP329,inactive
same,Potency,DIV30,inactive
same,Potency,Dd2,inactive
same,Potency,TAB109,inactive
same,Potency,W2,inactive
COc1ccc2c(c1O)-c1cccc3c1C(C2)N(C)CC3 (stereo not given),outcome,[3],inactive
O=C(O)C1C2CCC(O2)C1C(=O)O (stereo not given),outcome,[3],inactive
C[C@H]1C2Cc3ccc(O)cc3[C@]1(C)CCN2CC1CC1,outcome,[3],inactive
same,Potency,[1],inactive
CC(C)(O)C1C2OC(=O)C1[C@]1(O)C[C@H]3O[C@]34C(=O)O[C@H]2[C@]14C (stereo not given in full) (tested in a mixture with another compound),Potency,[1],inactive
same,Potency,[2],inactive
same,Potency,3D7,inactive
same,Potency,AS120,inactive
same,Potency,ATS189,inactive
same,Potency,CP194,inactive
same,Potency,CP201,inactive
same,Potency,CP215,inactive
same,Potency,CP247,inactive
same,Potency,CP250,inactive
same,Potency,CP256,inactive
same,Potency,CP260,inactive
same,Potency,CP265,inactive
same,Potency,CP325,inactive
same,Potency,CP329,inactive
same,Potency,DIV30,inactive
same,Potency,Dd2,inactive
same,Potency,TAB109,inactive
same,Potency,W2,inactive
Oc1ccc2c3c1O[C@H]1[C@@H](O)CC[C@@]4(O)C(C2)N(CC2CCC2)CCC314 (stereo not given in full),outcome,[3],inactive
same,Potency,[1],inactive
same,Potency,3D7,inactive
same,Potency,AS120,inactive
same,Potency,ATS189,inactive
same,Potency,CP194,inactive
same,Potency,CP201,inactive
same,Potency,CP215,inactive
same,Potency,CP247,inactive
same,Potency,CP250,inactive
same,Potency,CP256,inactive
same,Potency,CP260,inactive
same,Potency,CP265,inactive
same,Potency,CP325,inactive
same,Potency,CP329,inactive
same,Potency,DIV30,inactive
same,Potency,Dd2,inactive
same,Potency,TAB109,inactive
same,Potency,W2,inactive
CCCN(CCC)[C@@H]1CCc2c(F)ccc(O)c2C1,outcome,[3],inactive
[Hg+][c]1ccccc1,Potency,[2],1.02 µM (active)
same,Potency,CP215,10.7 µM (active)
same,Potency,CP260,inactive
same,Potency,Dd2,inactive
same,Potency,W2,12 µM (active)
C[S+](CC[C@H](N)C(=O)O)C[C@H]1O[C@@H](n2cnc3c(N)ncnc32)[C@H](O)[C@@H]1O (stereo not given in full),Potency,[2],inactive
C[C@]12CC[C@H]3[C@@H](CCC4=CC(=O)CC[C@@]43C)[C@@H]1CC[C@@H]2O,Potency,[1],inactive
same,Potency,[2],8.09 µM (active)
same,Potency,3D7,inactive
same,Potency,AS120,inactive
same,Potency,ATS189,inactive
same,Potency,CP194,inactive
same,Potency,CP201,inactive
same,Potency,CP247,inactive
same,Potency,CP250,inactive
same,Potency,CP256,inactive
same,Potency,CP260,inactive
same,Potency,CP265,inactive
same,Potency,CP325,inactive
same,Potency,CP329,inactive
same,Potency,DIV30,inactive
same,Potency,Dd2,inactive
same,Potency,TAB109,inactive
